Screening results as filed in PubChem.
GPR151 activ: activates the human receptor GPR151. Q8TDV0. PathHunter beta-arrestin GPR151 cells, luminescence. activation, % at 11.2 µM. actives 1% (n = 650,000); in the data active = activation above about 4.9%
FBW7 activator: human FBW7 E3 ligase activation, primary screen; AlphaScreen FBW7–phospho-cyclin E peptide binding, activator screen; actives 0.13% (n = 650,000); AID 1259310; normalized activity (activation), % at 26.1 µM; in the data active = normalized activity above about 1.9%;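 note: purified mutant Fbw7 with reduced substrate affinity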
MITF primary: inhibitors of human MITF. O75030. AlphaScreen MITF homodimerization, bead proximity signal. inhibition, % at 2.6 µM. actives 0.91% (n = 650,000); in the data active = inhibition above about 50%
Target sequence (O75030 whole entry, looked up): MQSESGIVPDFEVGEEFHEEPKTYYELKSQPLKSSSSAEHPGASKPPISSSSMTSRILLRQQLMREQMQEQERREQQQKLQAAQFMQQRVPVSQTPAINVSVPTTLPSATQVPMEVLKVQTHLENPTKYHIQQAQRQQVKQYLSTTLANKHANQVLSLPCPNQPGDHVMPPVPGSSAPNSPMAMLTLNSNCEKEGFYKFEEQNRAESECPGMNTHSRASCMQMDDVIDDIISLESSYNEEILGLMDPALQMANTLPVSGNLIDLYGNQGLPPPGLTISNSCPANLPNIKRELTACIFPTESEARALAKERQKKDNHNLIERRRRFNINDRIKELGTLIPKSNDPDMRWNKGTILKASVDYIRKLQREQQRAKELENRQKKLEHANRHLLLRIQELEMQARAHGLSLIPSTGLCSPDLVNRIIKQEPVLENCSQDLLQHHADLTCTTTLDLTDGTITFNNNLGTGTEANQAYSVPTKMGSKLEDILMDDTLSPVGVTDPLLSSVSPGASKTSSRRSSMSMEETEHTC
TEAD-YAP inh: TEAD-YAP interaction inhibition; HEK-TIYL cells, TEAD-Gal4/YAP UAS-luciferase luminescence; inhibition, % at 9.12 µM; actives 1.4% (n = 640,000); in the data active = inhibition above about 32%
Numbers stand for hits; n = inactive. Only some compounds are listed: those with a hit (about 3.5% of all), similar ones and a draw of the others.

SMILES | GPR151 activ | FBW7 activator | MITF primary | TEAD-YAP inh
COc1ccc(/C=N/NC(=O)c2cc(C)[nH]n2)c(OC)c1 | n | 2.3 | n | n
COc1ccccc1-c1cc(C(=O)NCc2ccc(S(N)(=O)=O)cc2)c2ccccc2n1 | n | n | n | n
Cn1cccc1C(CNS(=O)(=O)c1cc(F)ccc1F)N1CCCC1 (stereo unspecified) | n | n | n | n
CSc1nnc2c(n1)OC(c1ccco1)N(C(=O)c1ccccc1)c1ccccc1-2 (stereo unspecified) | n | n | n | 52.8
O=[N+]([O-])c1ccccc1/C=C/CN1CCSCC1 | n | n | n | n
Cc1ccc(-c2cc3nc4c(c(NCCCn5ccnc5)n3n2)CCC4)cc1 | n | n | n | n
CN(C)c1ccc(-c2nc3cc(N)ccc3o2)cc1 | n | n | n | 79
CCN(CC)c1ccc2c(c1)OC(N)=C(C#N)C2c1cccs1 (stereo unspecified) | n | n | n | 53
COC(=O)c1ccc(OCC2c3cc(OC)c(OC)cc3CCN2C(=O)c2cccc([N+](=O)[O-])c2)cc1 (stereo unspecified) | n | n | n | n
O=C(N/N=C/c1cc(Cl)cc(Br)c1O)c1ccncc1 | n | n | 98.4 | 47.1
c1ccc(CCNc2c3c(nc4ccccc24)CCC3)cc1 | n | n | n | 39
COc1ccccc1N(C)S(=O)(=O)c1ccc(C(=O)OCC(N)=O)cc1 | n | n | n | n
OCC1CCCN1c1nccc(NCc2cccc(C(F)(F)F)c2)n1 (stereo unspecified) | n | n | n | 43.4
OCCN1CCN(C2CCN(Cc3cc(Br)ccc3O)CC2)CC1 | n | n | 53 | n
O=C(N/N=C/c1cc([N+](=O)[O-])ccc1O)c1cccnc1 | n | n | 98.9 | n
O=c1nc2s/c(=C\c3ccc(-c4ccccc4F)o3)c(=O)n2c2sc3c(c12)CCCC3 | n | n | n | n
Cc1cc(NC(=O)c2ccccc2Cl)ccc1O | n | n | n | 82.7
Cc1sc(NC(=O)CN(C(=O)c2ccccc2)C2CCCC2)c(C(N)=O)c1C | n | n | n | 41
COc1ccc(N2Cc3ccccc3C2=O)cc1 | n | n | n | 65.8
Cc1cccc(N2CCN(C(=O)c3ccccc3)CC2)c1C | n | n | n | n
COc1ccc(C(=O)Nn2c(SCC(=O)NCCc3ccc(OC)c(OC)c3)nc3ccccc3c2=O)cc1 | n | n | n | 78
CC(=O)Oc1cccc(/C=c2\sc3nc(=O)c(Cc4ccccc4)nn3c2=O)c1 | n | n | n | n
CCOc1ccc(/C=C/C(=O)Nc2ncc(Cc3ccc(C)cc3)s2)cc1 | n | n | n | n
CCOc1ccc2ccccc2c1/C=C1/SC(=O)N(CC(=O)OC)C1=O | n | n | n | 42
Cc1csc(NC(=O)c2cc3c(s2)CCC(C)C3)n1 (stereo unspecified) | n | n | n | 74
SMILES | GPR151 activ | FBW7 activator | MITF primary | TEAD-YAP inh
COC(=O)c1ccccc1NC(=O)C1CCC(C)(C(=O)O)C1(C)C (stereo unspecified) | n | n | n | n
COc1ccc(C(=O)C(C)[n+]2cccc(C)c2)cc1[N+](=O)[O-] (stereo unspecified) | n | n | n | n
CCn1c(SCCN2CCOCC2)nc2c1c(=O)[nH]c(=O)n2C | n | n | n | n
O=C(Cc1ccc(Cl)cc1)NCc1cccs1 | n | 9.5 | n | n
Oc1ccc(CCNc2nc(Nc3cnccn3)nc3nc[nH]c23)cc1 | n | n | n | 39.0
O=C1C=CC2=C3c4cc(O)c(O)cc4C[C@@]3(O)COC2=C1 | n | n | 88 | n
O=c1[nH]ncc(N/N=C\c2ccc(O)cc2O)c1Cl | n | n | n | n
CCc1cc(-c2n[nH]c(C)c2-c2nc3ccccc3s2)c(O)cc1OC | n | n | n | 35
COc1cccc(NC(=O)C(=O)NCc2cccnc2)c1 | n | n | n | n
CCOC(=O)C(Sc1nc(C)ccc1C#N)C(C)=O (stereo unspecified) | n | n | n | n
O=C1C(=O)N(CCCN2CCOCC2)C(c2ccco2)/C1=C(/O)c1ccc(S(=O)(=O)N2CCOCC2)cc1 (stereo unspecified) | n | n | n | n
CCC(C)NC(=O)C1=CC(c2ccc(OC)c(OC)c2)=NS(=O)(=O)N1C (stereo unspecified) | n | n | n | n
C=CCOc1ccc(/C=C2/C(=O)ON=C2c2ccccc2)cc1 | n | n | 65 | n
COc1ccc(/C=C2/NC(=S)NC2=O)cc1O | n | n | n | 40
Cc1ccccc1N1C(=O)CN(C(=O)c2noc3c2CCCC3)CC1C (stereo unspecified) | n | n | n | n
O=S(=O)(NCCCN1CCOCC1)c1ccc(Cl)cc1 | n | n | n | n
CCc1c(C(=O)N/N=C/c2cccc(OC)c2O)nnn1-c1nonc1N | n | n | n | 74
CC(C)N1CC(C(=O)N2CCOc3ccc(C(O)CCc4ccccc4)cc3C2)CC1=O (stereo unspecified) | n | n | n | n
Cc1cc(C)nc(/N=C(\N)Nc2ccc(Oc3ccccc3)cc2)n1 | n | n | n | 32
COc1cccc(/C=N/NC(=O)c2ccccc2O)c1O | n | n | n | 77
CCOC(=O)c1ccc(NC(=S)Nc2cccc(OC)c2)cc1 | n | n | n | 62
O=C(CCC1(Cc2ccc(F)cc2)CCC(=O)N1)NCc1c(F)cccc1F (stereo unspecified) | n | n | n | 36
Clc1ccc(CNc2ncnc3sccc23)cc1 | n | n | n | 52.3
O=C1CCc2ccc(OCc3cn4ccccc4n3)cc21 | n | n | n | 58
CCC(=O)c1ccc2c(c1)OCCO2 | n | n | n | n
SMILES | GPR151 activ | FBW7 activator | MITF primary | TEAD-YAP inh
CCc1ccccc1Nc1nc(N)nc(CCl)n1 | n | n | n | 45
Brc1ccc(-c2cn3c4ccccc4nc3n2CCCN2CCCCC2)cc1 | n | 2.2 | n | n
COc1ccc(/C=N/NC(=O)c2cc([N+](=O)[O-])ccc2O)cc1 | n | n | n | 33
Cn1c(=O)c2[nH]c(NN)nc2n(C)c1=O | n | n | n | n
CCOC(=O)c1c(NC(=O)C2CCCC2)sc2ccccc12 | n | n | n | n
CCC(Cc1ccccc1)NS(=O)(=O)c1ccc(F)c(C(=O)Nc2c(C)cc(C)cc2C)c1 (stereo unspecified) | n | n | n | n
